Source: PubChem BioAssay (NCATS)
Results filed as inconclusive are left out. Where a call stands in place of a potency, no number is given. Activity calls are given as the source filed them. Calls follow the shape of the dose curve; as a rule, active = well fitted activation curve with a large enough effect; inconclusive = small, poorly fitted or top-dose-only effect; inactive = flat fitted curve, though single readings scatter.

Test: Primary redox qHTS assay for identification of artifact compounds. (AID 1845223)
Conditions: Amplex Red/HRP redox cycling with DTT, fluorescence; series mostly up to 53.8 µM
From the text: PI: Alexander Tropsha Ph.D.
UNC Eshelman School of Pharmacy
University of North Carolina, Chapel Hill, North Carolina
Hits from high-throughput screening (HTS) of chemical libraries are often false positives due to their interference with the assay detection technology. In response to this problem, we generated the largest publicly available library of chemical liabilities and developed a free webtool to predict HTS artifacts, both of which are described herein. More specifically, we generated, curated, and integrated HTS datasets for thiol reactivity, redox activity, and luciferase (firefly and nano) activity. Using these curated datasets, we developed and validated several Quantitative Structure-Interference Relationship (QSIR) models to predict nuisance behavior. […] These models were employed for virtual profiling of the National Center for Advancing Translational Science's (NCATS) in-house library, and 256 compounds for each assay were selected for the experimental validation of nuisance behavior. The BA for these external predictions ranged from 58 to 78% for compounds within the applicability domains of the models. […] The models developed in this study, along with aggregation models previously developed by our group (SCAM Detective) were implemented in "Liability Predictor," an online tool which may be used as part of chemical library design or for triaging HTS hits. Both the models and the curated datasets are publicly available at https://liability.mml.unc.edu/.
SEQUENCE No. (e.g., 1, 2, 3, etc.); […] (e.g., Cells, Incubation, Reagent, etc.); VALUE; DESCRIPTION.
1; Reagent; 3 uL; Amplex Red and HRP mixture.
2; Compounds and control; 16 nL; Kalypsis pin tool (Wako USA) equipped with a 1536-well pin head. […]
6; Detection; Fluorescence, ViewLux microplate reader, 525 nm excitation, 598 nm emission.
NOTES (numbers refer to Sequence numbers above)
1. 3 uL of a mixture containing Amplex Red (25 uM final concentration) and horseradish peroxidase (HRP; 250 mU/mL final concentration) in assay buffer (HBSS) was dispensed into all wells of a 1536-well assay plate (solid-bottom black plate; Greiner Bio One, Monroe, NC).
2. A Wako Pin-tool (Wako Automation, Richmond, VA) was used to transfer 16 nL of compounds (consisting of 7-plates in qHTS format, final concentration range 18.3 nM to 114 uM) or control DA3003 (final concentration range 1.22 nM to 40 uM).
3. 15 min. incubation at room temperature protected from light.
4. 1 uL of DTT (prepared fresh; final concentration 250 uM) was dispensed for a final assay volume of 4 uL.
5. Plates were centrifuged (121xg, 15 seconds) and incubated for 30 minutes at room temperature protected from light.
6. Samples were read for fluorescence (Ex/Em = 525(20)/598(25) nm) on a ViewLux CCD imager (PerkinElmer). Data were normalized to DMSO (0% activity) and DA3003 (10 uM final concentration; 100% activity) and the resulting percent inhibition data were fitted to a 4-parameter Hill equation using NCATS in-house software.
With `CNc1cc(OC)c(C(=O)N[C@@H]2CCN(Cc3ccccc3)[C@@H]2C)cc1Cl` the Potency was “inactive”. With `CCN(CC)Cc1cccc(/C=C/c2nc3ccc(F)cc3c(=O)n2-c2ccccc2Cl)n1` the Potency was “inactive”. In the case of `COc1ccc(C2(CNC(=O)[C@](C)(Cc3c[nH]c4ccccc34)NC(=O)Nc3ccc([N+](=O)[O-])cc3)CCCCC2)nc1`, the Potency is reported as “inactive”. In the case of `Nc1nc(NCC2CCC(CNS(=O)(=O)c3cccc4ccccc34)CC2)nc2ccccc12` (stereo not given), the Potency is reported as “inactive”. With `Cn1cc(-c2cnc3ccc4ccc(CS(=O)(=O)NCc5ccccn5)cc4c(=O)c3c2)cn1` the Potency was “inactive”. With `O=C(Nc1cccc(C(F)(F)F)c1)c1ccccc1NCc1ccncc1` the Potency was “inactive”. With `Cc1cc2nc(NCCCO)n(CC(=O)c3cc(C(C)(C)C)c(O)c(C(C)(C)C)c3)c2cc1C` the Potency was “inactive”. For `Fc1ccc(C2CCNC[C@H]2COc2ccc3c(c2)OCO3)cc1` (stereo not given in full), the Potency was “inactive”. With `COc1cccc(CNC(=O)Nc2nc(-c3ccncc3)cs2)c1` the Potency was “inactive”. With `O=C(/C=C/n1cnc(-c2cc(C(F)(F)F)cc(C(F)(F)F)c2)n1)NNc1cnccn1` the Potency was “inactive”. For `COc1cc2ncnc(Nc3ccc(Oc4ccccc4)cc3)c2cc1OC`, the Potency was “inactive”. In the case of `COc1ccc(Cl)cc1[C@@]1(F)C(=O)Nc2cc(C(F)(F)F)ccc21`, the Potency is reported as “inactive”. For `N#Cc1c[nH]c2c(C(=O)N3CCN(CCc4ccc(F)cc4)CC3)cccc12`, the Potency was “inactive”. For `CCOc1cc(CNC2CCCC2)cc(Cl)c1OCc1ccc(Cl)cc1`, the Potency was “inactive”. In the case of `COc1ccc(-c2nc(-c3cc(C(F)(F)F)cc(C(F)(F)F)c3)n(Cc3ccc(C(N)=O)cc3)c2-c2ccc(OC)cc2)cc1`, the Potency is reported as “inactive”. In the case of `Cc1ccc(C2(COC(=O)C(C)C)CO2)c(OC(=O)C(C)C)c1` (stereo not given), the Potency is reported as “inactive”. In the case of `CN(C)CC(=O)Nc1ccc2[nH]c(=O)c3ccccc3c2c1`, the Potency is reported as “inactive”. In the case of `COCCNCc1ccc(-c2cc3nccc(Oc4ccc(NC(=S)NC(=O)Cc5ccc(F)cc5)cc4F)c3s2)nc1`, the Potency is reported as “inactive”. With `C/C=C/C[C@@H](C)[C@@H](O)[C@H]1C(=O)N[C@@H](CC)C(=O)N(C)CC(=O)N(C)[C@@H](CC(C)C)C(=O)N[C@@H](C(C)C)C(=O)N(C)[C@@H](CC(C)C)C(=O)N[C@@H](C)C(=O)N[C@H](C)C(=O)N(C)[C@@H](CC(C)C)C(=O)N(C)[C@@H](CC(C)C)C(=O)N(C)[C@H](C(C)C)C(=O)N1C` the Potency was “inactive”. For `O=C1c2c(O[C@@H]3O[C@H](CO)[C@@H](O)[C@H](O)[C@H]3O)cc(O)cc2OC1(O)Cc1ccc(O)cc1` (stereo not given in full), the Potency was “inactive”. For `Oc1ccc(Nc2nc(-c3ccc(Cl)cc3)cs2)cc1`, the Potency was “inactive”. For `CC1OC2O[C@H]3[C@@H](OCC(O)[C@H]3O)OC(=O)C34CCC(C)(C)CC3C3=CCC5C6(C)CC(O)C(OC7OC(CO)C(O)C(O)C7O[C@@H]7OC[C@H](OC(=O)CC(C)(O)CC(=O)OC1C(OC1OCC(O)C(O)C1O)C2O)[C@@H](O)[C@H]7O)C(C)(CO)C6CCC5(C)C3(C)CC4` (stereo not given in full), the Potency was “inactive”. With `COc1cc(N2CCN(C)CC2)ccc1Nc1nccc(-c2cn(C)c3cnccc23)n1` the Potency was “inactive”. With `N#Cc1ccc(-c2ccc(NC(=O)Nc3ccc(-c4ccnc5nc[nH]c45)cc3)cc2)cc1` the Potency was “inactive”. In the case of `CC1CCC2C(C)(C)C(O)CCC2(C)C12Cc1c(O)cc3c(c1O2)CN(C(CCCN=C(N)N)C(=O)O)C3=O` (stereo not given), the Potency is reported as “inactive”. With `Cc1nc(C)c2c(n1)N(Cc1ccc(-c3ccccc3-c3nn[nH]n3)cc1)C(=O)CC2` the Potency was “inactive”. In the case of `CCC[C@@H](NC(=O)N1C(=O)C(CC)(CC)[C@@H]1Oc1ccc(C(=O)N2CCN(C)CC2)cc1)c1ccc2c(c1)OCO2`, the Potency is reported as “inactive”. For `Fc1ccccc1CNCc1ccc(-c2ccnc3[nH]ccc23)cc1`, the Potency was “inactive”. In the case of `CC(CCC1(O)OC2CC3C4CC=C5CC(O[C@@H]6O[C@H](CO)[C@@H](O[C@@H]7O[C@H](CO)[C@@H](O)[C@H](O)[C@H]7O)[C@H](O)[C@H]6O[C@@H]6O[C@@H](C)[C@H](O)[C@@H](O)[C@H]6O)CCC5(C)C4CCC3(C)C2C1C)CO[C@@H]1O[C@H](CO)[C@@H](O)[C@H](O)[C@H]1O` (stereo not given in full), the redox activity (% of DA3003) is reported as 5.01% [at 11.5 µM] (inactive). For `C=C1C(=O)O[C@@H]2C[C@@H](C)[C@]34C[C@]5(C(=O)O[C@H]6CC(C)=C([C@H](C)CCCO)[C@H](OC(=O)C(C)CC)[C@H]65)[C@@H](C(C)=C3C[C@@H]12)[C@H]4OC(C)=O` (stereo not given in full), the Potency was “inactive”. With `CCN1CCN(Cc2ccc(-c3cc4c(NC(C)c5ccccc5)ncnc4[nH]3)cc2)CC1` (stereo not given) the Potency was “inactive”. With `Clc1ccccc1CNCC1CCC(CNCc2ccccc2Cl)CC1` (stereo not given) the Potency was “inactive”. For `O=C(CCCCCCC(=O)Nc1ccc(C2OC(CSc3nc(-c4ccccc4)c(-c4ccccc4)o3)CC(c3ccc(CO)cc3)O2)cc1)NO` (stereo not given), the Potency was “inactive”. In the case of `CC[C@@H](C)[C@H]1C(=O)O[C@H](C(C)C)C(=O)N(C)[C@@H](C(C)C)C(=O)O[C@H](C(C)C)C(=O)N(C)[C@@H](C(C)C)C(=O)O[C@H](CC(C)C)C(=O)N1C`, the Potency is reported as “inactive”. In the case of `COc1cc2ncnc(Oc3cccc(NC(=O)Nc4cc(C(C)(C)C(F)(F)F)on4)c3)c2cc1OC`, the Potency is reported as “inactive”. With `C[C@@H](O[C@H]1OCCN(Cc2n[nH]nc2CN(C)C)[C@H]1c1ccc(F)cc1)c1cc(C(F)(F)F)cc(C(F)(F)F)c1` the Potency was “inactive”. For `CN([C@H]1c2cc(OCCCC(F)(F)F)ccc2OC(C)(C)[C@@H]1O)S(C)(=O)=O`, the Potency was “inactive”. With `O=C(Nc1ncc(SCCN2CCCC2)s1)C1(c2ccc(S(=O)(=O)C3CC3)cc2)CC1C1CCCCC1` (stereo not given) the Potency was “inactive”. For `Cc1cc(N=Nc2ccc(S(=O)(=O)Nc3ccccn3)cc2)c(N)cc1O`, the Potency was “inactive”. In the case of `CN(C)C(=O)c1cc2cnc(Nc3ccc(N4CCNCC4)cn3)nc2n1C1CCCC1`, the Potency is reported as “inactive”.
